Tests used:
Experiment in all cases: growth AUC relative to DMSO control (median of replicates) (fraction); higher = more growth (less inhibition), active = hit call of the paper
Details in all cases: 20 µM; 24 h;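 active = AUC reduced over 20% with Padj below 0.05 in at least 2 of 3 replicates; inactive = otherwise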
Akkermansia muciniphila = system: Akkermansia muciniphila
Summary of the method: (§1)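 Area under the growth curve was normalised to the plate median of solvent-only wells, except on the industrial chemical plate, where row and column medians were used. Curves came from gut bacterial monocultures grown anaerobically at 37 °C in mGAM with 20 µM compound (1% DMSO), starting at OD600 0.05 and read at OD600 every hour for 24 h. The minimum OD of each curve was set to 0, and values are medians of three biological replicates grown on separate days.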

Bacteroides caccae = system: Bacteroides caccae
Summary of the method: as §1

Bacteroides clarus = system: Bacteroides clarus
Summary of the method: as §1

Bacteroides dorei = system: Bacteroides dorei
Summary of the method: as §1

Bacteroides stercoris = system: Bacteroides stercoris
Summary of the method: as §1

[1] = system: Bacteroides thetaiotaomicron
Summary of the method: as §1

Bacteroides uniformis = system: Bacteroides uniformis
Summary of the method: as §1

[2] = system: Bifidobacterium longum subsp. longum
Summary of the method: as §1

Clostridium difficile = system: Clostridium difficile
Summary of the method: as §1

Collinsella aerofaciens = system: Collinsella aerofaciens
Summary of the method: as §1

Coprococcus comes = system: Coprococcus comes
Summary of the method: as §1

Escherichia coli ED1a = system: Escherichia coli ED1a
Summary of the method: as §1

Escherichia coli IAI1 = system: Escherichia coli IAI1
Summary of the method: as §1

Eubacterium rectale = system: Eubacterium rectale
Summary of the method: as §1

[3] = system: Fusobacterium nucleatum subsp. animalis
Summary of the method: as §1

Lactobacillus gasseri = system: Lactobacillus gasseri
Summary of the method: as §1

Lactobacillus paracasei = system: Lactobacillus paracasei
Summary of the method: as §1

Odoribacter splanchnicus = system: Odoribacter splanchnicus
Summary of the method: as §1

[4] = system: Parabacteroides distasonis
Summary of the method: as §1

Parabacteroides merdae = system: Parabacteroides merdae
Summary of the method: as §1

Measured: growth AUC

COC(=O)NCc1cc(/C(C)=N/OCc2cccc(C)n2)ccc1Cl
inactive: Akkermansia muciniphila 1.06 | Bacteroides caccae 0.965 | Bacteroides clarus 0.947 | Bacteroides dorei 0.946 | Bacteroides stercoris 0.972 | [1] 0.944 | Bacteroides uniformis 0.808 | [2] 0.981 | Clostridium difficile 0.956 | Collinsella aerofaciens 1.01 | Coprococcus comes 1.03 | Escherichia coli ED1a 1.01 | Escherichia coli IAI1 0.972 | Eubacterium rectale 0.998 | [3] 0.933 | Lactobacillus gasseri 0.911 | Lactobacillus paracasei 0.969 | Odoribacter splanchnicus 1.01 | [4] 0.919 | Parabacteroides merdae 0.955

CCN(CC)C(=S)[S-].O.O.O.[Na+]
inactive: Akkermansia muciniphila 0.862 | Bacteroides caccae 0.981 | Bacteroides clarus 1.01 | Bacteroides dorei 0.978 | Bacteroides stercoris 1.08 | [1] 0.848 | Bacteroides uniformis 1.01 | [2] 0.961 | Clostridium difficile 1.04 | Collinsella aerofaciens 0.925 | Coprococcus comes 0.964 | Escherichia coli ED1a 0.972 | Escherichia coli IAI1 0.976 | Eubacterium rectale 0.983 | [3] 1.09 | Lactobacillus gasseri 1.01 | Lactobacillus paracasei 0.978 | Odoribacter splanchnicus 1 | [4] 0.982 | Parabacteroides merdae 0.873

CC1(C)[C@H](C(=O)O[C@H](C#N)c2cccc(Oc3ccccc3)c2)[C@@H]1C=C(Br)Br
inactive: Akkermansia muciniphila 0.878 | Bacteroides caccae 0.983 | Bacteroides clarus 0.982 | Bacteroides dorei 1.04 | Bacteroides stercoris 1.04 | [1] 1.02 | Bacteroides uniformis 1.05 | [2] 0.843 | Clostridium difficile 1.02 | Collinsella aerofaciens 0.935 | Coprococcus comes 0.985 | Escherichia coli ED1a 0.991 | Escherichia coli IAI1 0.979 | Eubacterium rectale 1.11 | [3] 0.922 | Lactobacillus gasseri 0.926 | Lactobacillus paracasei 0.986 | Odoribacter splanchnicus 1.03 | [4] 0.972 | Parabacteroides merdae 0.921

CN(C)C(=O)C(c1ccccc1)c1ccccc1
inactive: Akkermansia muciniphila 0.89 | Bacteroides caccae 1.03 | Bacteroides clarus 0.963 | Bacteroides dorei 1.05 | Bacteroides stercoris 0.957 | [1] 0.992 | Bacteroides uniformis 1.05 | [2] 0.947 | Clostridium difficile 1.03 | Collinsella aerofaciens 1.01 | Coprococcus comes 0.974 | Escherichia coli ED1a 0.98 | Escherichia coli IAI1 0.977 | Eubacterium rectale 1.11 | [3] 0.975 | Lactobacillus gasseri 1 | Lactobacillus paracasei 0.887 | Odoribacter splanchnicus 0.957 | [4] 1 | Parabacteroides merdae 1

c1ccc2c(c1)-c1cccc3cccc-2c13
inactive: Akkermansia muciniphila 0.967 | Bacteroides caccae 0.969 | Bacteroides clarus 0.997 | Bacteroides dorei 0.999 | Bacteroides stercoris 0.98 | [1] 0.963 | Bacteroides uniformis 0.996 | [2] 0.857 | Clostridium difficile 1.02 | Collinsella aerofaciens 0.93 | Coprococcus comes 0.92 | Escherichia coli ED1a 0.941 | Escherichia coli IAI1 1 | Eubacterium rectale 0.91 | [3] 0.954 | Lactobacillus gasseri 1.03 | Lactobacillus paracasei 0.98 | Odoribacter splanchnicus 1 | [4] 0.938 | Parabacteroides merdae 0.935

COC(=O)C(C)N(C(=O)Cc1ccccc1)c1c(C)cccc1C (stereo not given)
inactive: Akkermansia muciniphila 0.959 | Bacteroides caccae 0.985 | Bacteroides clarus 0.957 | Bacteroides dorei 0.99 | Bacteroides stercoris 0.954 | [1] 0.956 | Bacteroides uniformis 0.878 | [2] 1.02 | Clostridium difficile 0.977 | Collinsella aerofaciens 1.02 | Coprococcus comes 0.967 | Escherichia coli ED1a 0.995 | Escherichia coli IAI1 0.972 | Eubacterium rectale 0.916 | [3] 0.917 | Lactobacillus gasseri 0.888 | Lactobacillus paracasei 0.98 | Odoribacter splanchnicus 0.96 | [4] 0.985 | Parabacteroides merdae 0.944

O=[N+]([O-])c1ccc2ccc3cccc4ccc1c2c34
inactive: Akkermansia muciniphila 0.948 | Bacteroides dorei 0.851 | Bacteroides uniformis 0.877 | [2] 1.3 | Clostridium difficile 0.913 | Collinsella aerofaciens 0.983 | Coprococcus comes 0.972 | Escherichia coli ED1a 0.988 | Escherichia coli IAI1 0.99 | Lactobacillus gasseri 0.99 | Lactobacillus paracasei 1.02
active: Bacteroides caccae 0.59 | Bacteroides clarus 0.783 | Bacteroides stercoris 0.179 | [1] 0.737 | Eubacterium rectale 0.577 | [3] 0.401 | Odoribacter splanchnicus 0.0656 | [4] 0.579 | Parabacteroides merdae 0.495

CCCSP(=O)(OCC)SCCC
inactive: Akkermansia muciniphila 1.14 | Bacteroides caccae 0.994 | Bacteroides clarus 1.02 | Bacteroides dorei 0.962 | Bacteroides stercoris 1.02 | [1] 0.998 | Bacteroides uniformis 0.98 | [2] 1.02 | Clostridium difficile 0.997 | Collinsella aerofaciens 0.99 | Coprococcus comes 1.03 | Escherichia coli ED1a 1.02 | Escherichia coli IAI1 0.987 | Eubacterium rectale 1.07 | [3] 0.995 | Lactobacillus gasseri 0.902 | Lactobacillus paracasei 0.96 | Odoribacter splanchnicus 0.986 | [4] 0.976 | Parabacteroides merdae 1.01

Cc1ccccc1C(=O)Nc1cccc(OC(C)C)c1
inactive: Akkermansia muciniphila 0.926 | Bacteroides caccae 1.01 | Bacteroides clarus 0.992 | Bacteroides dorei 1 | Bacteroides stercoris 0.993 | [1] 0.928 | Bacteroides uniformis 0.945 | [2] 1.02 | Clostridium difficile 0.984 | Collinsella aerofaciens 1 | Coprococcus comes 1.02 | Escherichia coli ED1a 0.991 | Escherichia coli IAI1 1 | Eubacterium rectale 0.953 | [3] 0.955 | Lactobacillus gasseri 1.06 | Lactobacillus paracasei 1.01 | Odoribacter splanchnicus 1.03 | [4] 1.04 | Parabacteroides merdae 0.974

O=C1C=CC(=O)C=C1
inactive: Akkermansia muciniphila 0.97 | Bacteroides caccae 0.991 | Bacteroides clarus 0.992 | Bacteroides dorei 1.01 | Bacteroides stercoris 1.02 | [1] 1.01 | Bacteroides uniformis 1 | [2] 1.01 | Clostridium difficile 0.997 | Collinsella aerofaciens 0.992 | Coprococcus comes 1.02 | Escherichia coli ED1a 1.01 | Escherichia coli IAI1 1.01 | Eubacterium rectale 0.986 | [3] 0.983 | Lactobacillus gasseri 1.04 | Lactobacillus paracasei 1 | Odoribacter splanchnicus 0.975 | [4] 1.03 | Parabacteroides merdae 1.01

CCOC(=O)CC(SP(=O)(OC)OC)C(=O)OCC (stereo not given)
inactive: Akkermansia muciniphila 1.24 | Bacteroides caccae 0.989 | Bacteroides clarus 0.992 | Bacteroides dorei 0.919 | Bacteroides stercoris 0.976 | [1] 1.01 | Bacteroides uniformis 0.972 | [2] 0.996 | Clostridium difficile 0.952 | Collinsella aerofaciens 0.973 | Coprococcus comes 1 | Escherichia coli ED1a 0.97 | Escherichia coli IAI1 0.976 | Eubacterium rectale 1.09 | [3] 0.893 | Lactobacillus gasseri 0.883 | Lactobacillus paracasei 0.973 | Odoribacter splanchnicus 0.913 | [4] 0.902 | Parabacteroides merdae 0.975

O=S(=O)(c1ccc(Cl)cc1)c1cc(Cl)c(Cl)cc1Cl
inactive: Akkermansia muciniphila 1.07 | Bacteroides caccae 0.921 | Bacteroides clarus 0.935 | Bacteroides dorei 0.91 | Bacteroides stercoris 0.931 | [1] 0.952 | Bacteroides uniformis 0.903 | [2] 1.04 | Clostridium difficile 0.963 | Collinsella aerofaciens 0.945 | Coprococcus comes 0.987 | Escherichia coli ED1a 0.98 | Escherichia coli IAI1 0.99 | Eubacterium rectale 0.926 | [3] 0.9 | Lactobacillus gasseri 0.99 | Lactobacillus paracasei 0.731 | Odoribacter splanchnicus 1.01 | [4] 0.971 | Parabacteroides merdae 0.984

CCCN(CC1CC1)c1c([N+](=O)[O-])cc(C(F)(F)F)cc1[N+](=O)[O-]
inactive: Akkermansia muciniphila 1.35 | Bacteroides caccae 0.93 | Bacteroides clarus 1.03 | Bacteroides dorei 0.953 | Bacteroides stercoris 1.42 | [1] 1 | Bacteroides uniformis 1.03 | [2] 1.03 | Clostridium difficile 0.979 | Collinsella aerofaciens 0.955 | Coprococcus comes 0.995 | Escherichia coli ED1a 1.01 | Escherichia coli IAI1 1.03 | Eubacterium rectale 1 | [3] 1.09 | Lactobacillus gasseri 1.11 | Lactobacillus paracasei 0.977 | Odoribacter splanchnicus 0.943 | [4] 1.03 | Parabacteroides merdae 1.03

COc1cc(OC)n2nc(S(=O)(=O)Nc3c(Cl)ccc(C)c3Cl)nc2n1
inactive: Akkermansia muciniphila 1.05 | Bacteroides caccae 0.98 | Bacteroides clarus 0.962 | Bacteroides dorei 1.06 | Bacteroides stercoris 0.969 | [1] 0.99 | Bacteroides uniformis 0.964 | [2] 0.976 | Clostridium difficile 1.08 | Collinsella aerofaciens 1.11 | Coprococcus comes 1.02 | Escherichia coli ED1a 0.993 | Escherichia coli IAI1 1.02 | Eubacterium rectale 0.994 | [3] 0.9 | Lactobacillus gasseri 1.09 | Lactobacillus paracasei 0.978 | Odoribacter splanchnicus 1.02 | [4] 1.06 | Parabacteroides merdae 0.986

C1CCC(NC2CCCCC2)CC1.O=NO
inactive: Akkermansia muciniphila 0.874 | Bacteroides caccae 0.983 | Bacteroides clarus 0.991 | Bacteroides dorei 0.991 | Bacteroides stercoris 0.831 | [1] 0.984 | Bacteroides uniformis 0.943 | [2] 0.967 | Clostridium difficile 1.01 | Collinsella aerofaciens 1.08 | Coprococcus comes 0.832 | Escherichia coli ED1a 0.991 | Escherichia coli IAI1 0.95 | [3] 1 | Lactobacillus gasseri 1.06 | Lactobacillus paracasei 0.985 | Odoribacter splanchnicus 0.93 | [4] 0.936
active: Eubacterium rectale 0.601 | Parabacteroides merdae 0.753

CS(=O)(=O)c1ccc(C(=O)C2C(=O)CCCC2=O)c([N+](=O)[O-])c1
inactive: Akkermansia muciniphila 0.895 | Bacteroides caccae 0.986 | Bacteroides clarus 0.946 | Bacteroides dorei 0.977 | Bacteroides stercoris 0.979 | [1] 0.972 | Bacteroides uniformis 0.965 | [2] 0.965 | Clostridium difficile 0.986 | Collinsella aerofaciens 0.972 | Coprococcus comes 0.966 | Escherichia coli ED1a 1 | Escherichia coli IAI1 0.985 | Eubacterium rectale 0.882 | [3] 0.97 | Lactobacillus gasseri 1.04 | Lactobacillus paracasei 1.02 | Odoribacter splanchnicus 0.736 | [4] 0.998 | Parabacteroides merdae 0.948

From the supplement of paper PMC12669032
